Source: PubChem BioAssay (NMMLSC)
Hits are enriched below; roughly 1.2% of the tested compounds scored in any of these assays.
LAP4 TOR yeast: modulators of TOR pathway LAP4-GFP in S. cerevisiae; S. cerevisiae LAP4-GFP multiplex, flow cytometry GFP, 3 h; median GFP as percent of DMSO wells; hit rate 0.34% among 320,000; GFP response vs DMSO, % at 10 µM;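 active = GFP response vs DMSO above a set limit, about the screen mean plus 3 SD, cut at about 150% in these data; inconclusive = under 70 cell events counted for the yeast strain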
AGP1 TOR yeast: yeast TOR pathway AGP1-GFP modulation; S. cerevisiae AGP1-GFP multiplex flow cytometry, 3 h; GFP as percent of DMSO wells; GFP response vs DMSO, % at 10 µM; hit rate 0.02% among 320,000;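 active = GFP response relative to DMSO above a set limit, near screen average plus 3 SD, cut at about 150% in these data; inconclusive = fewer than 70 cells counted for the yeast strain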;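 also: median GFP channel fluorescence of the gated AGP1 strain per well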
RPL19A TOR yeast: yeast TOR pathway RPL19A-GFP modulation. AID 2025. hit rate 0.3% among 330,000. percent response vs DMSO, % at 10 µM. S. cerevisiae RPL19A-GFP strain, flow cytometry, 3 h; hits give low values;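 active = percent response vs DMSO below 50%; inconclusive = fewer than 70 events counted for the yeast strain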;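 also: median channel GFP fluorescence of the barcoded RPL19A-GFP strain; ratio of sample median GFP to plate DMSO average so 100% = DMSO; lower means less RPL19A-GFP as with rapamycin TOR inhibition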
CIT2-GFP yeast: alters CIT2-GFP fluorescence in TOR pathway yeast screen. S. cerevisiae CIT2-GFP strain, flow cytometry, 3 h; 100 means same as DMSO wells. GFP response vs DMSO, % at 10 µM. hit rate 0.065% among 320,000;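 active = GFP response relative to DMSO above a set limit, near the screen mean plus 3 SD, cut at about 150% in these data; inconclusive = Fewer than 70 cells measured for a yeast strain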;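 also: ratio of well median GFP fluorescence to mean of DMSO wells on the plate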
Pemphigus Ab inh: inhibitors of pemphigus antibody binding to human desmoglein-3; P32926; DSG3-coupled beads, scFv-anti-DSG3-GFP binding, flow cytometry; hits give low values; binding (percent of control), % at 10 µM; hit rate 0.48% among 310,000;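 active = binding more than 3 SD below its plate's average and above zero; inconclusive = below that plate limit but binding exactly zero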;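 also: hits lower antibody fragment binding to DSG3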
MEP2-GFP yeast: yeast TOR pathway MEP2-GFP modulation. hit rate 0.51% among 330,000. GFP response vs DMSO, % at 10 µM. S. cerevisiae MEP2-GFP strain, flow cytometry GFP, 3 h; 100% = DMSO control level;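 active = GFP response versus DMSO above a set limit, roughly screen mean plus 3 SD, cut at about 180% in these data; inconclusive = fewer than 70 cells counted for a yeast strain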;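 also: median GFP fluorescence of the barcode-gated MEP2-GFP cells per well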
* hit, by the source's call; [ ] = another dose, or the depositor's remark.

NC(=S)N/N=C/c1ccc(-c2ccccc2)o1 was read as LAP4 TOR yeast 112, AGP1 TOR yeast 98, RPL19A TOR yeast 96, CIT2-GFP yeast 93, Pemphigus Ab inh 98 and MEP2-GFP yeast 98.
`N#CC(=C=[N-])c1nc2ccccc2nc1-[n+]1cccc(NC(=O)c2cccs2)c1` gave LAP4 TOR yeast 104, AGP1 TOR yeast 103, RPL19A TOR yeast 102, CIT2-GFP yeast 108, Pemphigus Ab inh 51* and MEP2-GFP yeast 97.
Screening CCOC(=O)C1CCCN(CC(=O)Nc2nc(-c3ccccc3)cs2)C1 (configuration not stated) returned LAP4 TOR yeast 96, AGP1 TOR yeast 102, RPL19A TOR yeast 106, CIT2-GFP yeast 107, Pemphigus Ab inh 90 and MEP2-GFP yeast 107.
Screening Cc1ccccc1CN(c1ccc(C(N)=O)cc1)S(C)(=O)=O returned LAP4 TOR yeast 102, AGP1 TOR yeast inconclusive, RPL19A TOR yeast 17*[may fluoresce violet], CIT2-GFP yeast inconclusive, Pemphigus Ab inh 102 and MEP2-GFP yeast 310*[may fluoresce violet].
Screening C#CCOCCOCCOCCNc1nc(N2CCOCC2)nc(N2CCN(C(=O)CCCCCCCCCCNC(=O)[C@H]([C@@H](C)CC)n3cc(CCCCN=C(N)N)nn3)CC2)n1 returned LAP4 TOR yeast 119, AGP1 TOR yeast 77, RPL19A TOR yeast 88, CIT2-GFP yeast 90, Pemphigus Ab inh 111 and MEP2-GFP yeast 78.
Screening N#Cc1c(N)n(-c2cccc(C(=O)O)c2)c2nc3ccccc3nc12 returned LAP4 TOR yeast 83, AGP1 TOR yeast 19, RPL19A TOR yeast 61, CIT2-GFP yeast inconclusive, Pemphigus Ab inh 92 and MEP2-GFP yeast 198*[may fluoresce violet].
For O=C(Cn1cccc1C(=O)c1ccccc1)NCCCc1ccccc1 the results were LAP4 TOR yeast 95, AGP1 TOR yeast 93, RPL19A TOR yeast 89, CIT2-GFP yeast 91, Pemphigus Ab inh 100 and MEP2-GFP yeast 88.
Cc1onc(-c2ccccc2)c1C(=O)N1CCCN(C(=O)c2c(-c3ccccc3)noc2C)CC1 was read as LAP4 TOR yeast 95, AGP1 TOR yeast 104, RPL19A TOR yeast 100 and MEP2-GFP yeast 102.
For CCOc1ccc(CCNC(=O)c2cccc(NC3=NC4CS(=O)(=O)CC4S3)c2)cc1 (configuration not stated) the results were LAP4 TOR yeast 100, AGP1 TOR yeast 98, RPL19A TOR yeast 100, CIT2-GFP yeast 101, Pemphigus Ab inh 82 and MEP2-GFP yeast 101.
For CC1CCN(S(=O)(=O)c2ccc(N=NC3=C(O)CC(C)(C)CC3=O)cc2)CC1 the results were LAP4 TOR yeast 90, AGP1 TOR yeast 95, RPL19A TOR yeast 95, CIT2-GFP yeast 99, Pemphigus Ab inh 7.6* and MEP2-GFP yeast 92.
Screening O=C(O)c1ccc(N2C(=O)c3cccc4c(C(=O)O)ccc(c34)C2=O)cc1 returned LAP4 TOR yeast 87, AGP1 TOR yeast 95, RPL19A TOR yeast 86 and MEP2-GFP yeast 102.
Screening CCOC(=O)c1ccc(NS(=O)(=O)c2ccc3c(c2)oc(=O)n3C)cc1 returned LAP4 TOR yeast 107, AGP1 TOR yeast 116, RPL19A TOR yeast 103, CIT2-GFP yeast 104, Pemphigus Ab inh 99 and MEP2-GFP yeast 101.
For Oc1c(N=NC(=S)Nc2ccccc2F)c2ccccc2n1Cc1ccccc1 the results were LAP4 TOR yeast 108, AGP1 TOR yeast 103, RPL19A TOR yeast 100, CIT2-GFP yeast 96, Pemphigus Ab inh 98 and MEP2-GFP yeast 98.
Screening CN(C)/C=C1/Sc2ccccc2C1=O returned LAP4 TOR yeast 103, AGP1 TOR yeast 101, RPL19A TOR yeast 102, CIT2-GFP yeast 98 and MEP2-GFP yeast 95.
`S=C(Nc1ccc(Cl)cc1)Nc1ccc2cn[nH]c2c1` gave LAP4 TOR yeast 169*, AGP1 TOR yeast 74, RPL19A TOR yeast 95, CIT2-GFP yeast 65, Pemphigus Ab inh 100 and MEP2-GFP yeast 85.
`CC(=O)C1=C(O)C(=O)N(CCC(=O)O)C1c1cccc(F)c1` (configuration not stated) gave LAP4 TOR yeast 91, AGP1 TOR yeast 21, RPL19A TOR yeast 69, CIT2-GFP yeast inconclusive, Pemphigus Ab inh 112 and MEP2-GFP yeast 200*[may fluoresce violet].
O=C(CC1C(=O)NCCN1C(=O)Nc1ccccc1)Nc1cc(Cl)ccc1Cl (configuration not stated) was read as LAP4 TOR yeast 93, AGP1 TOR yeast 106, RPL19A TOR yeast 97, CIT2-GFP yeast 97, Pemphigus Ab inh 102 and MEP2-GFP yeast 90.
For O=C(COC(=O)c1c[nH]c2ccccc12)Nc1cccc(F)c1 the results were LAP4 TOR yeast 107, AGP1 TOR yeast 99, RPL19A TOR yeast 103, CIT2-GFP yeast 96, Pemphigus Ab inh 97 and MEP2-GFP yeast 103.
`CC1CCCN(S(=O)(=O)c2cccc(-c3cn4cccnc4n3)c2)C1` (configuration not stated) gave LAP4 TOR yeast 84, RPL19A TOR yeast 61, CIT2-GFP yeast inconclusive, Pemphigus Ab inh 117 and MEP2-GFP yeast 177*[may fluoresce violet].
For COc1ccc(C2CC(c3ccccc3)=NN2S(=O)(=O)c2ccccc2)cc1 (configuration not stated) the results were LAP4 TOR yeast 191*, AGP1 TOR yeast 97, RPL19A TOR yeast 108, CIT2-GFP yeast 131, Pemphigus Ab inh 150 and MEP2-GFP yeast 235*.
`CCn1nc(C)c(/C=N/NC(=O)c2ccc3c(c2)c(C)c(C)n3Cc2ccccc2)c1C` gave LAP4 TOR yeast 98, AGP1 TOR yeast inconclusive, RPL19A TOR yeast 22*[may fluoresce violet], CIT2-GFP yeast inconclusive, Pemphigus Ab inh 96 and MEP2-GFP yeast 279*[may fluoresce violet].
`CCN(CC)c1ccc(NC(=O)CCCCC(=O)Nc2ccc(N(CC)CC)cc2)cc1` gave LAP4 TOR yeast 107, AGP1 TOR yeast 109, RPL19A TOR yeast 97, CIT2-GFP yeast 106, Pemphigus Ab inh 88* and MEP2-GFP yeast 103.
For COc1ccc(CCNC(=O)CCC(=O)N2CCOc3ccc(C)cc32)cc1OC the results were LAP4 TOR yeast 111, AGP1 TOR yeast 90, RPL19A TOR yeast 100, CIT2-GFP yeast 96, Pemphigus Ab inh 90 and MEP2-GFP yeast 107.
Screening O=C(C1CCN(S(=O)(=O)c2cccs2)CC1)N(c1ccccn1)C1CCCCC1 returned LAP4 TOR yeast 104, AGP1 TOR yeast inconclusive, RPL19A TOR yeast 46*[may fluoresce violet], CIT2-GFP yeast inconclusive, Pemphigus Ab inh 103 and MEP2-GFP yeast 85.
For O=C(CN1C(=O)S/C(=C\c2cccc(Cl)c2)C1=O)NCCCn1ccnc1 the results were LAP4 TOR yeast 110, AGP1 TOR yeast inconclusive, RPL19A TOR yeast 50*[may fluoresce violet], CIT2-GFP yeast inconclusive, Pemphigus Ab inh 96 and MEP2-GFP yeast 707*[may fluoresce violet].
For COc1cc(OC)c2cc(C(=O)N/N=C/c3ccccc3O)[nH]c2c1 the results were LAP4 TOR yeast 99, AGP1 TOR yeast 98, RPL19A TOR yeast 98, CIT2-GFP yeast 104, Pemphigus Ab inh 94 and MEP2-GFP yeast 98.
